From the supplement of paper PMC6089552
In all, about 3,200 compounds went through this assay and about 300 (9.4%) showed activity. The sample holds actives, similar compounds and a random draw of the others, so the mix is not that of the screen.

Tested on: A673/TR/shEF
Test: cell viability (LOESS-normalised, relative to median of negative controls) (log2 ratio); higher = more viable cells (less compound effect), active = hit call of the paper (over 3 MAD below the median)
Details: treatment time: 72 h
Outline: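 For three days, A673/TR/shEF Ewing sarcoma cells in 384-well plates (1,500 per well) were treated with library compounds at two or more concentrations or with DMSO controls, after doxycycline had been added or withheld 24 h beforehand to induce EWS-FLI1 shRNA knockdown. Viability was read by CellTiter-Glo luminescence on an Envision reader. The data were LOESS-corrected per plate, divided by the median of negative controls and log2-transformed.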

[1] = 0.25 µM, library screen: screen1, EWS-FLI1 expression: high (no doxycycline)
[2] = 0.25 µM, library screen: screen1, EWS-FLI1 expression: low (doxycycline-induced shRNA knockdown)
[3] = 2.5 µM, library screen: screen1, EWS-FLI1 expression: high (no doxycycline)
[4] = 2.5 µM, library screen: screen1, EWS-FLI1 expression: low (doxycycline-induced shRNA knockdown)
[5] = 0.025 µM, library screen: screen1, EWS-FLI1 expression: high (no doxycycline)
[6] = 0.025 µM, library screen: screen1, EWS-FLI1 expression: low (doxycycline-induced shRNA knockdown)
[7] = 0.25 µM, library screen: screen2, EWS-FLI1 expression: high (no doxycycline)
[8] = 0.25 µM, library screen: screen2, EWS-FLI1 expression: low (doxycycline-induced shRNA knockdown)
[9] = 2.5 µM, library screen: screen2, EWS-FLI1 expression: high (no doxycycline)
[10] = 2.5 µM, library screen: screen2, EWS-FLI1 expression: low (doxycycline-induced shRNA knockdown)
[11] = 25 µM, library screen: screen1, EWS-FLI1 expression: high (no doxycycline)
[12] = 25 µM, library screen: screen1, EWS-FLI1 expression: low (doxycycline-induced shRNA knockdown)
[13] = 0.103 µM, library screen: screen3, EWS-FLI1 expression: high (no doxycycline)
[14] = 0.103 µM, library screen: screen3, EWS-FLI1 expression: low (doxycycline-induced shRNA knockdown)
[15] = 0.308 µM, library screen: screen3, EWS-FLI1 expression: high (no doxycycline)
[16] = 0.308 µM, library screen: screen3, EWS-FLI1 expression: low (doxycycline-induced shRNA knockdown)
[17] = 0.926 µM, library screen: screen3, EWS-FLI1 expression: high (no doxycycline)
[18] = 0.926 µM, library screen: screen3, EWS-FLI1 expression: low (doxycycline-induced shRNA knockdown)
[19] = 2.8 µM, library screen: screen3, EWS-FLI1 expression: high (no doxycycline)
[20] = 2.8 µM, library screen: screen3, EWS-FLI1 expression: low (doxycycline-induced shRNA knockdown)
[21] = 8.3 µM, library screen: screen3, EWS-FLI1 expression: high (no doxycycline)
[22] = 8.3 µM, library screen: screen3, EWS-FLI1 expression: low (doxycycline-induced shRNA knockdown)
[23] = 25 µM, library screen: screen3, EWS-FLI1 expression: high (no doxycycline)
[24] = 25 µM, library screen: screen3, EWS-FLI1 expression: low (doxycycline-induced shRNA knockdown)

Measured: cell viability (log2)

CC1(C)C(=O)C=C[C@]2(C)[C@H]3CC[C@@]4(C)[C@H](c5ccoc5)OC(=O)[C@H]5O[C@]54[C@]3(C)C=C[C@@H]12
inactive: [1] 0.0993 | [2] 0.0207 | [3] 0.1 | [4] 0.161

CC(=O)O[C@H]1C[C@@H](OC(C)=O)C(C)(C)C2C[C@@H](OC(C)=O)[C@@]3(C)C4=CC(=O)OC(=O)[C@]4(C)CCC3[C@]21C (stereo partly drawn)
inactive: [1] 0.0349 | [2] 0.118 | [3] 0.174 | [4] 0.189

CC1(C)C(=O)[C@@H]2C[C@@]3(O)C4=CC(=O)O[C@@H](c5ccoc5)[C@]4(C)CCC3C(C)(C2=O)[C@H]1CC(=O)O (stereo partly drawn)
inactive: [1] 0.0688 | [2] 0.13 | [3] 0.086 | [4] 0.0264

O=C(O)c1ccc(OC2CSC2)cc1
inactive: [1] -0.0489 | [2] 0.0317 | [3] 0.0805 | [4] 0.0727

CC(C)N1C(=O)/C(=C/c2ccc(N(C)C)cc2)SC1=S
inactive: [1] 0.23 | [2] 0.276 | [3] 0.232 | [4] 0.349

CN(C)c1ccc(/C=C2\C(=O)Nc3ccccc32)cc1
inactive: [5] 0.182 | [6] 0.00152 | [1] 0.171 | [2] 0.0583 | [4] 0.0499 | [12] 0.195
active: [7] -1.84 | [8] -0.565 | [3] -0.163 | [9] -2.61 | [10] -0.918 | [11] -0.158

O=C1Nc2ccc(I)cc2/C1=C/c1cc(Br)c(O)c(Br)c1
inactive: [5] 0.115 | [6] -0.011 | [1] 0.134 | [2] -0.0458 | [7] 0.275 | [8] 0.0983 | [3] 0.0489 | [4] 0.0445 | [9] 0.0633 | [10] 0.123 | [11] -0.0847 | [12] 0.107

O=C(O)CN(CC(=O)O)Cc1cc2c(cc1O)Oc1cc(O)c(CN(CC(=O)O)CC(=O)O)cc1C21OC(=O)c2ccccc21
inactive: [1] 0.133 | [2] 0.0463 | [3] 0.15 | [4] 0.0168

COc1ccc(NC(=O)/C(=C/c2cccnc2)NC(=O)c2cccs2)cc1
inactive: [1] 0.123 | [2] 0.163 | [3] 0.1 | [4] 0.101

Brc1ccc(CN2CCN(Cc3ccco3)CC2)cc1
inactive: [1] 0.0694 | [2] 0.0304 | [3] 0.0829 | [4] -0.00775

CC1=C(C(=O)OC2CCCC2)C(c2coc3ccc(Cl)cc3c2=O)C2=C(CCCC2=O)N1 (stereo not drawn)
inactive: [1] 0.123 | [2] 0.0763 | [3] 0.136 | [4] -0.0126

CC(C)c1c(O)ccc2c1CC[C@H]1C(C)(C)CCC[C@]21C
inactive: [1] 0.0946 | [2] 0.115 | [3] 0.166 | [4] 0.269

CCN(CC)C(=S)SSC(=S)N(CC)CC
inactive: [13] 0.0335 | [14] 0.117 | [7] 0.112 | [8] 0.121 | [15] -0.158 | [16] 0.0728
active: [1] -1.42 | [2] -0.538 | [17] -4.24 | [18] -2.11 | [3] -2.82 | [4] -1.78 | [9] -4.17 | [10] -0.213 | [19] -4.24 | [20] -4.26 | [21] -4.26 | [22] -4.27 | [23] -4.26 | [24] -4.25

Cc1cc(Cl)ccc1OCC(O)CN1CCN(C)CC1 (stereo not drawn)
inactive: [1] 0.0377 | [2] 0.029 | [3] 0.0948 | [4] 0.184

N[C@@H](C=O)[C@@H](O)[C@H](O)[C@H](O)CO
inactive: [1] 0.0986 | [2] 0.0199 | [3] 0.192 | [4] 0.145

CN(C)CC/C=C1\c2ccccc2COc2ccccc21
inactive: [1] 0.126 | [2] 0.129 | [7] 0.0848 | [8] 0.0467 | [3] 0.131 | [4] 0.118 | [9] 0.142 | [10] 0.121

CN(C)CCC=C1c2ccccc2CCc2ccccc21
active: [7] -0.148
inactive: [1] 0.0816 | [2] 0.086 | [8] 0.138 | [3] 0.144 | [4] 0.0763 | [9] 0.0454 | [10] 0.0908

CN(C)CCC=C1c2ccccc2C=Cc2ccccc21
inactive: [1] 0.131 | [2] 0.0615 | [7] 0.206 | [8] 0.141 | [3] 0.117 | [4] 0.104 | [9] 0.126 | [10] 0.0683

COc1c(C2COc3cc4c(cc3C2=O)CC(O)C(C)(C)O4)ccc2c1CCC(C)(C)O2 (stereo not drawn)
inactive: [1] 0.0719 | [2] 0.0278 | [3] 0.0883 | [4] 0.0229

CNC(=O)CN(CCN(CCN(CC(=O)[O-])CC(=O)NC)CC(=O)[O-])CC(=O)[O-].O.[Gd+3]
inactive: [13] 0.106 | [14] -0.0293 | [15] 0.00861 | [16] 0.114 | [17] 0.0946 | [18] 0.0839 | [19] 0.127 | [20] 0.127 | [21] 0.0841 | [22] 0.116 | [23] 0.0924 | [24] 0.134

C=C1[C@@H]([C@@]2(C)C=CC(=O)C(C)(C)[C@@H]2CC(=O)OC)CC[C@@]2(C)C(c3ccoc3)OC(=O)[C@H]3O[C@]132 (stereo partly drawn)
inactive: [1] 0.109 | [2] 0.0181 | [3] 0.0641 | [4] 0.0727

CC(=O)O[C@@H]1CC2C(C)(C)[C@H](O)C[C@H](O)[C@]2(C)C2CC[C@@]3(C)[C@H](c4ccoc4)OC(=O)[C@H]4O[C@]43[C@@]21C (stereo partly drawn)
inactive: [1] 0.0571 | [2] 0.106 | [3] 0.13 | [4] 0.11

O[C@H]1[C@H]2c3cc4c(cc3CN3CCC(=C[C@@H]1O)[C@H]23)OCO4
inactive: [1] 0.0121 | [2] 0.0722 | [3] 0.0564 | [4] -0.019

CO[C@H]1C=C[C@@]23c4cc5c(cc4CN(C[C@@H]2O)[C@H]3C1)OCO5
active: [3] -0.415 | [4] -0.623
inactive: [1] 0.0568 | [2] 0.0269
